Results with a measured potency or affinity are listed apart. Calls of active or inactive are those of the source. No rule for the calls is given here.
Test: HEK293 cell cytotoxicity, dose response, cytotoxicity control, plate reader, cherry-picked samples (AID 743446)
Details: hits give low values; at 26 µM unless noted

SMILES | max activity
Brc1ccc(-c2nc(-c3ccccn3)no2)o1 | -10% (inactive)
COc1ccc(NC(=O)N(C)C[C@@H]2OCCCC[C@H](C)Oc3ccc(NC(=O)C4CCCCC4)cc3C(=O)N([C@H](C)CO)C[C@@H]2C)cc1 | 11.8% (inactive)
O=S1(=O)CCOC[C@H](CC2CCCCC2)N1Cc1ccccc1F | -17.9% [at 0.1 µM] (inactive)
CN1CCN(c2ccc(NC(=O)c3sc4ccccc4c3Cl)cc2)CC1 | 17.1% [at 0.1 µM] (inactive)
C[C@H](CO)N1C[C@H](C)[C@H](CN(C)C(=O)Nc2ccccc2)OCCCC[C@H](C)Oc2ccc(NC(=O)CCC(F)(F)F)cc2C1=O | -24.3% [at 0.195 µM] (inactive)
COc1ccc(/C=C/C(=O)Nc2ccccc2C(=O)O)cc1OC | 13.2% [at 1.6 µM] (inactive)
COc1ccc2nc(-c3ccccn3)ccc2c1 | -37.6% (inactive)
O=C(Nc1nc2ccccc2[nH]1)c1ccc(Cl)cc1 | 71.5% [at 0.8 µM] (inactive)
Cc1ccc2nc(CSc3nc(C)ccc3C#N)[nH]c2c1 | -29.6% [at 1.6 µM] (inactive)
C[C@H](CO)N1C[C@H](C)[C@H](CN(C)C(=O)Nc2ccc3c(c2)OCO3)OCCCC[C@H](C)Oc2ccc(NC(=O)C3CCCCC3)cc2C1=O | 17.6% (inactive)
CC[C@H](CO)Oc1cc(NCc2ccc(Cl)c(Cl)c2)c2ncn(C(C)C)c2c1 | 27.3% [at 0.05 µM] (inactive)
CC(=O)N1CCCC(c2cc(C(=O)Nc3ccccc3)no2)C1 (stereo not drawn) | -27% [at 12 µM] (inactive)
Cc1ccc(C(=O)n2nc(-n3cccc3)c3c(C)cc(C)nc32)cc1 | -22.4% [at 6 µM] (inactive)
Oc1ccc(-c2csc(-c3cccnc3)n2)c(O)c1 | -34.3% (inactive)
COc1ccc(C(=O)Nc2nnc(-c3ccco3)s2)cc1 | -21.3% [at 3 µM] (inactive)
Cc1ccc(-c2csc(Nc3ccccn3)n2)cc1 | -11.1% (inactive)
O=C(C[C@@H]1C[C@H]2c3cc(NC(=O)c4ccc5c(c4)OCO5)ccc3O[C@H]2[C@@H](CO)O1)NCc1ccc(Oc2ccccc2)cc1 | -15.7% [at 0.05 µM] (inactive)
COCCn1c(C)cc(C(=O)CSc2nc3ccccc3s2)c1C | -17.4% (inactive)
Cc1ccc(C(=O)NC2CCCCCCC2)c(Cl)c1 | -18.7% [at 0.38 µM] (inactive)

SMILES | max activity
Cc1noc(C)c1S(=O)(=O)Nc1cccc2c1O[C@H](CN(C)C(=O)Nc1ccc(F)cc1)[C@H](C)CN([C@H](C)CO)C2=O | -6.26% (inactive)
Cc1ccc(Nc2nc(N)c3ccccc3n2)cc1C | -37.4% (inactive)
Cc1ccc(C(=O)NCCc2cccs2)cc1 | 37.3% [at 3 µM] (inactive)
Cc1ccc2nc(NC(=O)CCCC(=O)O)sc2c1 | 12.5% (inactive)
O=C(NCCOc1ccccc1)[C@@H]1CCCN1C(=O)c1cccs1 | -12.7% [at 0.05 µM] (inactive)
Cc1ccccc1OCC(=O)Nc1cccc(C(=O)O)c1 | 6.54% (inactive)
O=C(c1cc(-c2ccccc2Cl)on1)N1CCCC1 | 27.2% (inactive)
O=C(CCCc1ccccc1)Nc1cccc(C(=O)O)c1 | 48.9% (inactive)
Cc1ccsc1/C=N/Nc1cccc(C(=O)O)c1 | 25.6% [at 0.8 µM] (inactive)
CNCc1ccccc1Sc1ccc(O)c(O)c1 | -16.4% (inactive)
OC1CCC(Nc2ccn3nc(-c4cccc(OCc5ccccc5)c4)cc3n2)CC1 (stereo not drawn) | -14.9% [at 12 µM] (inactive)
C[C@@H]1CN([C@H](C)CO)C(=O)CCCn2nncc2CO[C@H]1CN(C)C(=O)Nc1cccc2ccccc12 | 15.4% (inactive)
Cc1ccc(-n2cc(CN(C)Cc3nccn3C)c(-c3cccc(C)c3)n2)cc1 | 22.6% [at 1.6 µM] (inactive)
Cc1ccccc1C(=O)Nc1nnc(-c2ccco2)s1 | -13.7% [at 12 µM] (inactive)
Nc1nccc(-c2cc(-c3ccc(Cl)cc3Cl)no2)n1 | 47.2% [at 6 µM] (inactive)
COc1ccc(-c2cc3nc(NCC4CCCCC4)n(C)c(=O)c3s2)cc1OC | 41.6% [at 1.6 µM] (inactive)
C[C@H](CO)N1C[C@H](C)[C@H](CN(C)C(=O)Nc2ccccc2)OCCCC[C@H](C)Oc2ccc(NC(=O)Nc3ccc4c(c3)OCO4)cc2C1=O | 50.9% [at 0.195 µM] (inactive)
CC(C)NC(=O)Nc1ccc2c(c1)C(=O)N([C@H](C)CO)C[C@@H](C)[C@H](CN(C)S(C)(=O)=O)OCCCC[C@H](C)O2 | 43.1% (inactive)
C[C@H]1CN([C@@H](C)CO)C(=O)c2cc(C#CCc3ccccc3)cnc2O[C@H]1CN(C)Cc1ccccc1 | 13.9% [at 3 µM] (inactive)

Source: PubChem BioAssay AID743446 (Broad Institute, 2014)
